MLLE-PAM2 inh: blocks PAM2 peptide binding to the PABP1 MLLE domain | P11940 | GST-MLLE / FITC-PAM2 fluorescence polarization | inhibition, % at 20 µM | hit rate 0.36% among 360,000 | AID 588489; in the data active means inhibition above about 35%, passing the limit was not always enough;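 further: plate controls were DMSO wells with GST-MLLE for no effect and wells lacking GST-MLLE protein for full effect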
eIF4H inh: inhibitors of RNA binding by human eIF4H | inhibition, % at 35 µM | AID 2012 | eIF4H fluorescence polarization binding assay | hit rate 0.94% among 290,000;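 further: calls also rest on retests at 20 µM and on dose response follow-up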
PABP FP inh: blocks human PABP binding to poly(A) RNA; P11940; hit rate 1% among 290,000; fluorescence polarization; inhibition, % at 35 µM;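 further: calls also rest on retests at 20 µM and on dose response follow-up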
GRK2 aptamer HTS: human GRK2 inhibition via aptamer displacement. P25098. hit rate 0.59% among 330,000. bead flow cytometry, FAM-aptamer displacement from GRK2. AID 488847. inhibition of aptamer binding, % at 10 µM;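 active means inhibition of aptamer binding above 40%, roughly 3 SD of noise, on plates passing a quality check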;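 further: median bead fluorescence of bound FAM aptamer so fluorescent compounds give negative values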
PERK inh: blocks human PERK kinase; Q9NZJ5; inhibition, % at 5.6 µM; hit rate 0.17% among 220,000; CHO PERK-DD fusion, SEAP luminescence translation reporter;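 active means inhibition above the mean inhibition of all tested compounds plus 3 SD, set separately per screening campaign, cut at about 2.9% in these data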;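 further: PERK kinase domain activated by AP20187 dimerizer at 100 nM; 0% = DMSO with dimerizer and 100% = rapamycin at 8.4 µM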
Target sequence (Q9NZJ5 whole entry, looked up, the tested form may be a part): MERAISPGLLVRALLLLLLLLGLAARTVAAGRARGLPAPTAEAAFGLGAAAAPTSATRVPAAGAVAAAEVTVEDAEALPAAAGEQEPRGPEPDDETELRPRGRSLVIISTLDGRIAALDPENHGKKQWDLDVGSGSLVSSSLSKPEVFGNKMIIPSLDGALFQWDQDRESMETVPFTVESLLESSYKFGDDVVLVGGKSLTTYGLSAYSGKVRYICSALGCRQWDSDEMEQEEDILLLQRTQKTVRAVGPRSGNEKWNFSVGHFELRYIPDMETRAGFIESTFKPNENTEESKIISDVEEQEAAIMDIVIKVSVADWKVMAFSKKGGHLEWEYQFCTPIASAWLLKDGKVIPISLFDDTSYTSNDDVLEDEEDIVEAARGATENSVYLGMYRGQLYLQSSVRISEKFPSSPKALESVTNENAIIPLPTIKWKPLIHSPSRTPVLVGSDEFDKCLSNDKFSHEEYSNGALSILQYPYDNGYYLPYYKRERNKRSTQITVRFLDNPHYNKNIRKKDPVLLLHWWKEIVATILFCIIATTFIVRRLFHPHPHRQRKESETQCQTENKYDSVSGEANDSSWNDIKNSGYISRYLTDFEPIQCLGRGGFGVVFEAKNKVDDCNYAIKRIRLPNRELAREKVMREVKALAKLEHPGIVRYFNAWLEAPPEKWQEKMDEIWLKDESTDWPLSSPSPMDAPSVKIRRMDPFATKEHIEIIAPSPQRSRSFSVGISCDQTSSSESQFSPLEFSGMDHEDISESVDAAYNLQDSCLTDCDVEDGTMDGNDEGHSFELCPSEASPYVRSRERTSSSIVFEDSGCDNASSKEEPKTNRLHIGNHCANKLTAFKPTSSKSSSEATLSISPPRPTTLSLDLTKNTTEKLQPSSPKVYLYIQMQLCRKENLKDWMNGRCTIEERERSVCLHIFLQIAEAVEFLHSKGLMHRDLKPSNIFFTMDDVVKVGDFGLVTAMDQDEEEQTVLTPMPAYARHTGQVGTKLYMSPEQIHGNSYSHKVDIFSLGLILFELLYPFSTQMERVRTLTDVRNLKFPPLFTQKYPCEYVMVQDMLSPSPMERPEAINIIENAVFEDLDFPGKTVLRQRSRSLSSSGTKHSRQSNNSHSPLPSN
Numbers without * were called inactive; i = inactive; ? = inconclusive; . = no result given; + = active, no number; ! = a repeat was not active. Only some compounds are listed: those with a hit (about 1.9% of all), similar ones and a draw of the others. Unless noted, how the calls were made is not given here.

SMILES	MLLE-PAM2 inh	eIF4H inh	PABP FP inh	GRK2 aptamer HTS	PERK inh
O=C(CSc1nnc2ccccn12)NNC(=O)c1ccc(Br)cc1	-5	-9	8	2	1
COc1ccc(NC(=O)CN(C)CC(=O)Nc2sc3c(c2C#N)CCC3)cc1	11	.	.	3	.
CCOC(=O)C1CCN(C(=O)C2CC(=O)N(c3ccc4c(c3)OCCO4)C2)CC1 (stereo not given)	-2	19	60*	0	.
CCn1cc(/C=N/N=C2\CCC3C4CCc5cc(O)ccc5C4CC[C@]23C)c(C)n1 (stereo not given in full)	-4	1	-11	0	-1
CCOc1cc(-c2ccc(N)c(OCC)c2)ccc1N	86	?	104*	0	0
CCOc1ccc(NC(=O)CN(C)C(=O)CCCOc2ccc(Cl)c(C)c2)cc1OCC	-25	-3	-2	0	.
CC(=O)c1ccc2c(c1)C1C=CCC1C(C(=O)O)N2 (stereo not given)	18	101*	89*	.	0
CCOC(=O)N1CCN(Cc2c(O)ccc3ccccc23)CC1	40*	-2	2	0	1
C(=NNc1ccc2ccccc2n1)c1ccccn1	-9	.	.	.	.
c1ccc([C@H]2CN3C(=N2)Sc2ccccc23)cc1	28	.	.	0	.
Cc1c(C(=O)NCc2ccco2)oc2c(F)cccc12	5	.	.	2	.
O=C(N/N=C/c1ccc(N2CCOCC2)cc1)c1ccccc1OCCOc1ccccc1	-32	104*	+	0	-1
c1csc(-c2nc3ccccn3c2NC2CCCCC2)c1	0	31	0	0	0
COc1ccc(CNC(=O)CN(Cc2ccc(Cl)cc2)C(=O)c2csnn2)cc1	36*	-6	4	0	.
CCOC(=O)CCSc1nc(-c2ccc3c(c2)OCO3)cc(C(F)(F)F)c1C#N	-5	-6	-5	3	2
COc1ccc(S(=O)Cc2ccc(C(=O)NCc3cccc(OC)c3)o2)cc1 (stereo not given)	-4	-13	2	1	.
Cn1cccc1/C=C1\SC(=S)N(NC(=O)c2ccccc2O)C1=O	-136	82*	62*	0	1
CCc1nc2ccc(C(=O)N(C)C(C)C)cn2c1N(CCC(C)C)CCN(C)C	16	.	.	.	.
O=C(NCc1ccccc1CN1CCCC1)c1cc2cc(Cl)ccc2o1	3	.	.	0	.
Cc1ccc2nc3c(cc(C#N)c(=O)n3-c3nccs3)c(=O)n2c1	2	98*	104*	7	1
CCOc1ccccc1NC(=O)C(c1ccccc1)N1CCN(C(=O)c2ccco2)CC1 (stereo not given)	12	.	.	0	.
COc1cc(/C=N/NC(=O)c2ccncc2)ccc1OC(=O)c1cccc(Br)c1	3	-3	-5	0	.
CCC(C)n1c(=N)c(C#N)cc2c(=O)n3cccc(C)c3nc21 (stereo not given)	-1	-1	8	3	1
O=c1nc(Nc2cccc(Cl)c2)oc2cc(Cl)oc(=O)c12	-17	58	26*	0	0
CCNCc1ccccc1OCc1ccccc1	-8	9	-3	1	1
SMILES	MLLE-PAM2 inh	eIF4H inh	PABP FP inh	GRK2 aptamer HTS	PERK inh
Cc1cccc(NC(=O)CN(c2ccc(F)cc2)S(C)(=O)=O)c1	-2	1	-6	0	0
CCN(CC)S(=O)(=O)c1ccc(N2CCOCC2)c(NC(=O)CCC2CCCCC2)c1	39*	4	20	4	-1
COc1cc2ccccc2cc1C(=O)NC(=S)Nc1ccc(C(=O)O)cc1	26	37	0	12	.
COC(=O)C1=C(C)N(Cc2ccccc2)C(=NCCc2ccccn2)N[C@H]1c1cccc(F)c1	-77	24*	66*	0	.
Cc1cc(-c2n[nH]c(=S)n2-c2ccccc2C)cs1	-6	+	116	1	1
O=C(Nc1ccc2c(c1)OCCO2)c1cnn(-c2ccccc2)n1	17	.	.	1	.
NC(=O)N1c2ccccc2CC(=O)c2ccccc21	61*	71*!	21*!	4	2
O=C(NC(=S)N1CCN(Cc2ccc3c(c2)OCO3)CC1)c1ccc(Cl)cc1	-1	12	-2	0	0
Nn1c(SCC(=O)Nc2cccc(Br)c2)nnc1C1CC1	-6	.	.	0	.
Cc1ccc(C)c2c1c1ccccc1n2C	8	-2	11	1	0
CC1(C)Cc2cccc(OCC(=O)OCC(=O)Nc3cccc(S(N)(=O)=O)c3)c2O1	-1	2	4	4	1
O=C(NCc1ccc(F)cc1)c1c2c(nc3ccccc13)CCN(Cc1ccccc1)C2	-2	+	56*	0	0
On1nnc2c3ccccc3c3ccccc3c21	10	-4	1	0	0
Cc1ccnc(SC2CC(=O)N(c3ccc([N+](=O)[O-])cc3)C2=O)n1 (stereo not given)	39*	-6	2	0	.
COc1ccc(C(C)(NC(C)=O)c2nc(-c3cccc(NC(C)=O)c3)cs2)cc1 (stereo not given)	10	.	.	.	.
COCCC(=O)N1CCC(Oc2ccc(C(=O)N3CCCCC3CCO)cc2)CC1 (stereo not given)	-7	-20	-1	4	.
Cc1cccc(N(CC(N)=O)C2SC(=O)N(c3ccccc3)C2=O)c1 (stereo not given)	41*	5	-12	1	0
O=C1C=CC(=Nc2ccc(F)cc2)O1	40*	.	.	.	.
Cc1ccc(Nc2nnc(SCC(=O)NCCN3C(=O)CSC3=O)s2)cc1C	-83	-3	121*	0	0
C[N+]1(CC(=O)OCCCc2ccccc2)CCCCC1	-127	1	77*	0	1
CCCCNC(=O)C1C2C=CC(C2)C1C(=O)O (stereo not given)	4	-2	-18	13	0
NC(=O)CSc1nnc(CNc2ccc(F)cc2)n1CC1CCCO1 (stereo not given)	1	5	2	0	3.0*
O=c1cc(-c2ccccc2)nc(SCc2ccc(F)cc2)[nH]1	-5	+	79	2	1
Cc1nc(NC(=S)NC(=O)c2ccco2)sc1C(=O)N(C)C	41*	-4	4	1	.
COC(=O)C1=C(O)/C(=C\c2cc(C)n(-c3ccc(F)cc3)c2C)N=C1C	10	59	+	0	0
O=C(Cn1nnc(-c2cccs2)n1)NCc1ccco1	-5	2	10	1	2.9*
C=CCSc1nc(N2CCOCC2)c2c(c1C#N)CC(C)(C)N(C)C2	-4	50*	24*	1	-2
COC(=O)C1=C(C)N(Cc2ccccc2)C(=NCC(C)C)N[C@H]1c1ccccc1	.	94	61*	0	.
Cc1ccc(/C=C/C(=O)NCCc2cccc(Cl)c2)o1	13	-3	-3	0	.
